Assay outcomes from PubChem BioAssay.
BAZ2B inh = BAZ2B (human) inhibition; Q9UIF8; AlphaScreen BAZ2B-H3K14Ac peptide displacement; Potency, µM (doses to about 114 µM), for inactives: top-dose activity change, negative = inhibition, actives largely listed as inhibitors; 4.4% of 360,000 active; AID 504333; note: potency is the fitted concentration of half-maximal effect; % is set by controls: 0 for no effect and ±100 for the full control effect; nearly all actives have a fitted effect of over 60% in size
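BAZ2B 50 nM plus b-H3(5-23)K14Ac 50 nM, PBS pH 7.4/0.01% Tween-20, 30 min RT; compound added (max 110 uM), 30 min RT; streptavidin donor/Ni-chelate acceptor beads 10 ug/mL final, 20 min dark; AlphaScreen read.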
Six1-Eya2 inh = Six1/Eya2 interaction inhibition; Q15475+O00167; AlphaScreen GST-Six1/His-Eya2 binding, biochemical; active compounds read low; activity change, % (no concentration beside the values); 0.56% of 360,000 active; AID 651725; in the data active = activity change below about -65%; inconclusive = mostly about -30% to -63%; note: % is set by controls: 0 for no effect and ±100 for the full control effect
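Homogeneous AlphaScreen proximity assay pairing GST-Six1 with His-tagged Eya2 (added as 5X mix: 250 nM and 500 nM) in 50 mM Tris pH 8.0, 300 mM NaCl, 1 mM TCEP. Glutathione donor and nickel acceptor beads; 1 h, 37 °C, dark.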
JMJD2A Tudor = JMJD2A Tudor domain (human) inhibition; Potency, µM (series often up to 114 µM), for inactives: top-dose activity change, negative = inhibition, actives largely listed as inhibitors; 4.4% of 390,000 active; AlphaScreen JMJD2A-Tudor / H3K4me3 peptide binding; AID 504339; O75164; note: potency is the fitted concentration of half-maximal effect; % is set by controls: 0 for no effect and ±100 for the full control effect; nearly all actives have a fitted effect of over 50% in size
Target sequence (O75164 whole entry, looked up, the tested form may be a part): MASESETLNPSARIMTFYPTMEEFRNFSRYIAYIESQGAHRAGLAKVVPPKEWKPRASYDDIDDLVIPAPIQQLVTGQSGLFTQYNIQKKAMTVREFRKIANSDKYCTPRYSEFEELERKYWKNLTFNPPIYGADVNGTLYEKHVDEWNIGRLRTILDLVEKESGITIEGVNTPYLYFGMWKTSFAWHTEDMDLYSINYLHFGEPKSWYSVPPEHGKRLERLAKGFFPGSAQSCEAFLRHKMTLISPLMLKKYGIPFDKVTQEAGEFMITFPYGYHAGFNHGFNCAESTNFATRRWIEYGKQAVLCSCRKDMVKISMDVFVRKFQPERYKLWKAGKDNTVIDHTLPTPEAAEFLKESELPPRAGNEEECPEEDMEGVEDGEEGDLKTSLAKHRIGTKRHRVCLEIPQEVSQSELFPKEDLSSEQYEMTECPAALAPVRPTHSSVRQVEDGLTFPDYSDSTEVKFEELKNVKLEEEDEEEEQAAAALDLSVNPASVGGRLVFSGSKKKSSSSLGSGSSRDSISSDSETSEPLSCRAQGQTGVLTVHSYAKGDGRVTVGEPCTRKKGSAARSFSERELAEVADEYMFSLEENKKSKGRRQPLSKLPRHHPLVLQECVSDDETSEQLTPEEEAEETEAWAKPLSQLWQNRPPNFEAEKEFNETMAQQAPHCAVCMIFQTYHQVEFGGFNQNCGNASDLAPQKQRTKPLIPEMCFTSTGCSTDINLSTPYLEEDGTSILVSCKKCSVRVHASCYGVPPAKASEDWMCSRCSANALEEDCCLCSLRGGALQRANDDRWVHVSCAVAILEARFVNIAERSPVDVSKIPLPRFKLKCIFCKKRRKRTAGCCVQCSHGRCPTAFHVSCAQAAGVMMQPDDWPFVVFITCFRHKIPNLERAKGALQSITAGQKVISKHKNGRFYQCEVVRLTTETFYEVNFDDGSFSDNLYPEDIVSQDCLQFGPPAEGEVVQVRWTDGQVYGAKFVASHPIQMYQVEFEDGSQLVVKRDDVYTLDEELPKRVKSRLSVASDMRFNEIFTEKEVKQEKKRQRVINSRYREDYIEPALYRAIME
HP1b chromo inh = blocks HP1-beta chromodomain binding to methylated histone tails | AlphaScreen HP1-beta / biotin-H3K9me3 peptide binding | Potency, µM (top dose mostly 114 µM), for the others: top-dose activity change, negative = inhibition, hits mostly inhibitors | 0.56% of 390,000 active | AID 540317; note: potency is the fitted concentration of half-maximal effect; nearly all actives have a fitted effect of over 70% in size
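HP1-beta protein (50 nM final) preincubated 30 min at room temperature with biotinylated H3(1-18)K9me3 peptide (50 nM) in PBS pH 7.4, 0.01% Tween-20, then compound added for 30 min. AlphaScreen streptavidin donor/nickel chelate acceptor beads (10 ug/mL final), 30 min dark, luminescence read.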
CtBP-E1A inh = inhibitors of CtBP/E1A interaction; AlphaScreen GST-E1A/His-CtBP binding, 1536-well; active compounds read low; activity change, % (no concentration beside the values); 0.49% of 340,000 active; AID 651724; in the data active = activity change below about -65%; inconclusive = mostly about -30% to -63%; note: % is set by controls: 0 for no effect and ±100 for the full control effect
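In 5 uL wells, 23 nL compound meets equimolar GST-E1A and His-CtBP (5X stock 125 nM each) for 2 h, 37 °C. Beads (5X, 50 ug/mL) then 1 h, 37 °C, dark.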
G9a block = inhibitors of human histone lysine methyltransferase G9a; Q96KQ7; G9a H3K9 monomethylation, AlphaScreen, 2 h; Potency, µM (titrated, usually from 102 µM), for inactives: top-dose activity, negative = inhibition, most hits filed as inhibitors; 8.8% of 350,000 active; AID 504332; note: potency is the fitted concentration of half-maximal effect; % is set by controls: 0 for no effect and ±100 for the full control effect; nearly all actives have a fitted effect of over 75% in size
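Using a bead-based AlphaScreen, monomethylated H3K9 product from 2 h room-temperature reactions (G9a 20 nM, peptide 500 nM, SAM 20 uM) was detected with 0.5 ug/mL rabbit anti-H3K9me1 antibody.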
* marks the source's active call; other numbers are inactive results; ? = inconclusive; nt = no result shown; [ ] = dose if it differs, or a comment. Only some compounds are listed: those with a hit (about 10% of all), similar ones and a draw of the others. Unless noted, calls come from the whole dose curve; as a rule, active = well fitted inhibition curve with a large enough effect; inconclusive = small, poorly fitted or top-dose-only effect; inactive = no such curve, though single readings can be large or run the other way.

SMILES | BAZ2B inh | Six1-Eya2 inh | JMJD2A Tudor | HP1b chromo inh | CtBP-E1A inh | G9a block
CCC(C(=O)Nc1cc(C(F)(F)F)ccc1Cl)n1nc(C)c2sc3ccccc3c2c1=O (stereo unspecified) | 2% | nt | -1% | 43% | nt | -36%[59 µM]
CSCCC(NC(=O)/C(=C\c1ccco1)NC(=O)c1ccco1)C(=O)O (stereo unspecified) | -6% | 7 | -15% | 29% | 7 | ?
Oc1ccc(N2CCN(Cc3nc4ccccc4[nH]3)CC2)cc1 | -35% | -8 | 50µM* | ? | -7 | 11µM*
COc1ccc(-c2cnc(C)o2)cc1S(=O)(=O)Nc1ccc(C)c(F)c1 | ? | nt | -33% | -9% | nt | -6%[59 µM]
CN(C)CCCNC(=O)/C(=C\c1ccc(-c2cccc([N+](=O)[O-])c2)o1)NC(=O)c1ccccc1 | -39% | -6 | ? | -5% | -7 | 50µM*
CN1C=CC=C/C1=C1\SC(=S)N(C2CCCCC2)C1=O | 40µM* | ? | 40µM* | -54% | ? | 16µM*
CCOC(=O)c1cnc2ccc(C)cc2c1NCCc1ccc(OC)c(OC)c1 | -2% | nt | 6% | 53% | nt | 4%[59 µM]
CCCOc1cccc(C2C(C(=O)c3cccs3)=C(O)C(=O)N2CCN2CCOCC2)c1 (stereo unspecified) | ? | -3 | -1% | 24% | 1 | 79µM*
O=C(Nc1ccc(-n2nncc2-c2ccccc2)cc1)c1cccc(F)c1 | -18% | nt | -15% | 28% | nt | 9%[59 µM]
Cn1cnnc1SC1CCCCC1NS(=O)(=O)c1ccccc1 (stereo unspecified) | 11% | 2 | -10% | 32% | -10 | 3%[59 µM]
O=C(O)CC1Sc2nnc(COc3ccc(Cl)cc3)n2N=C1c1ccccc1 (stereo unspecified) | -11% | 0 | -12% | 6% | 3 | 25µM*
Cc1sc(NC(=O)c2cccs2)c(C(N)=O)c1C | -6% | -20 | -21% | ? | ? | 4µM*
N=C1S/C(=C\c2ccc(-c3ccccc3C(=O)O)o2)C(=O)N1c1ccc2c(c1)OCO2 | 20µM* | -29 | 22µM* | 28µM* | -9 | 3.5µM*
CCOc1cc(/C=N/NC(=O)c2cccs2)cc([N+](=O)[O-])c1O | ? | -87* | -6%[11.4 µM] | -9% | nt | ?
COc1ccc(NC(=O)CN2CCN(c3ccc(F)cc3)CC2)cc1 | -14% | 2 | 25µM* | -2% | -10 | -2%
O=C(/C=C1\C(=O)Nc2ccccc21)/C=C1\C(=O)Nc2ccccc21 | 45µM* | -2 | ? | -1% | -9 | 7.1µM*
Nc1ccc(O)cc1C(=O)OCC(=O)C12CC3CC(CC(C3)C1)C2 | 50µM* | -5 | ? | -19% | -17 | 32µM*
CCN1C(=O)[C@H]2[C@H]3[C@H](O)[C@H](O)C/C(=N\O[C@H](C)c4cn([C@H](CO)Cc5ccccc5)nn4)[C@@H]3CC[C@H]2C1=O | -3% | nt | nt | nt | nt | ?
CC1(C)Cc2c(C#N)c(NCCO)nc(-c3ccco3)c2CO1 | -2% | 6 | 13% | 53% | 5 | 40µM*
COC(=O)c1ccc(CS(=O)(=O)c2ccc(F)cc2)o1 | -26% | 21 | -17% | 54% | nt | 71µM*
Cn1c(=O)c(C#N)c(-c2ccc(F)cc2)c2cc(C(=O)c3cc(Cl)cc(Cl)c3O)cnc21 | 35µM* | -5 | 45µM* | ? | ? | ?
CCC1CCc2c(c3ccccc3[nH]c2=O)O1 (stereo unspecified) | -4%[57.1 µM] | 3 | -16% | 22% | -18 | 18%
COc1ccc(N=C2NC(=O)C(CC(=O)NCCc3ccc(OC)c(OC)c3)S2)cc1 (stereo unspecified) | -16% | 2 | -2% | 31% | 5 | -31%
COC(=O)c1ccc(Cl)c(NC(=O)CN(c2ccccc2)S(=O)(=O)c2ccc(OC)cc2)c1 | -1% | 4 | -14% | 20% | -9 | 4%
CCCCS(=O)CC(COc1ccc(Cl)cc1)OC(=O)c1ccccc1 (stereo unspecified) | 26% | 2 | 33% | 89% | 3 | 50µM*
SMILES | BAZ2B inh | Six1-Eya2 inh | JMJD2A Tudor | HP1b chromo inh | CtBP-E1A inh | G9a block
Nc1ccc(-c2nc3ccc(N)cc3o2)cc1 | -22% | -2 | -28% | 47% | -3 | -12%
CC(C)(C)n1nc2c(c1NC(=O)Cc1ccc(F)cc1)CSC2 | 7% | 4 | -21% | 27% | -2 | 45µM*
CC(CCc1ccccc1)NC(=O)CN1CCN(Cc2ccccc2)C1=O (stereo unspecified) | 4% | 6 | -7% | 20% | 3 | 9%
CC(C)n1c(=O)[nH]c2ccccc21 | -6% | 4 | -13% | 19% | 2 | 8%
Cc1cccc(N2CCN(C(C(=O)NCc3ccccc3)c3ccc(C(F)(F)F)cc3)CC2)c1C (stereo unspecified) | nt | 1 | nt | nt | -3 | nt
CCN1/C(=C2\C(=O)N(C)C(=S)N2C)C=Cc2cc(C)ccc21 | 45µM* | -17 | 50µM* | -66% | -7 | 10µM*
O=C(N/N=C/C=C/c1ccco1)/C(=C/c1ccccc1)NC(=O)c1ccccc1 | -4% | -11 | 79µM* | -21% | 4 | 28µM*
Cc1nn(-c2ccccc2)c(OC(=O)C(C)(C)C)c1Sc1ccccc1 | 0% | nt | ? | 81% | nt | 4µM*
Cc1cc(C)c(C)c(SCC(=O)Nc2oc(C)c3c(C)n[nH]c(=O)c23)c1C | 4% | -1 | -21% | 12% | 0 | 4µM*
COC(=O)c1ccccc1NC(=O)CSc1c2c(nc3ccc(Cl)cc13)CCCC2 | nt | nt | -17% | 24% | nt | 22%[59 µM]
CCC(=O)NC(=S)Nc1ccc(NC(=O)c2ccc(C)c([N+](=O)[O-])c2)cc1 | -3% | -2 | -3% | 26% | 2 | 7.9µM*
Cc1ccc(Nc2nnc(SCC(=O)Nc3ccc(S(=O)(=O)N4CCOCC4)cc3)s2)cc1 | 5% | -8 | -10% | 39% | -15 | ?
Cc1ccc(-n2nnnc2CNC(=O)c2cc(C(F)(F)F)cc(C(F)(F)F)c2)cc1C | 11% | nt | -18% | 22%[57 µM] | nt | 3%[59 µM]
CC(=O)c1ccc([N+](=O)[O-])c(CS(=O)(=O)c2ccc(Cl)cc2)c1 | -35% | 6 | -9% | 49% | 4 | -27%
C/C(=N\NC(=O)c1cccs1)c1cccnc1 | nt | 9 | 18µM* | -10% | 6 | -8%
CC(=O)NCCNC(=O)Cn1nnc(-c2ccccc2)c1COc1ccc2ccccc2c1 | nt | 2 | nt | nt | -5 | nt
CSc1nc(N)nc2c1ncn2CC(=O)NCCCc1ccccc1 | nt | 0 | -12% | 22% | -13 | nt
O=C(Cc1ccccc1)N(Cc1cccnc1)c1nc2c(Cl)cccc2s1 | ? | nt | -19% | 16% | nt | 9%[59 µM]
c1ccc(CSc2ncccn2)cc1 | 10% | 10 | 9% | 19% | 0 | 25µM*
CCOC(=O)c1cc(C#N)c(SCC(N)=O)[nH]c1=O | -11% | 1 | -13% | 31% | nt | 13µM*
O=C(COc1ccccc1)NS(=O)(=O)c1ccccc1 | -16% | 4 | -6% | 31% | 4 | 3.5µM*
CCOc1ccc(NC(=O)C(NS(=O)(=O)c2ccc3c(c2)CCN3C(C)=O)C(C)C)cc1 (stereo unspecified) | nt | nt | -21% | 27% | nt | 3%[59 µM]
O=C(CSc1nc2ccccc2[nH]1)NCCc1ccc(Cl)cc1 | 0% | 13 | -27% | 21% | 21 | 18%[59 µM]
